{"source": "PubChem BioAssay (NCI)", "note": "The panel holds about 83,000 compounds, 20% with a hit somewhere; the sample as a whole holds those more often.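 Results are percent growth after 48 hours of single-concentration exposure. 100 means growth as in untreated cells, lower positive values show inhibition; negative values down to -100 show cell death.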 Unmarked numbers belong to inactive results. Calls of active or inactive are those of the source."}
{"system": "UO-31 renal", "assay": "NCI-60 one-dose screen, 48 h (100 = growth as untreated, 0 = no growth, -100 = all killed)", "conditions": "10 µM", "protocol": "Growth inhibition of the UO-31 human tumor cell line is measured as a screen for anti-cancer activity. Cells are grown in 96 well plates and exposed to the test compound for 48 hours. Compounds are tested at a single concentration, which is 10^-5 M for most compounds. The reported endpoint is percent growth (GI% or GIPRCNT), where numbers from 0 - 100% represent growth inhibition, and numbers from -100% - 0 represent cell death. For example, a value of 40 represents 60% growth inhibition. A value of 0 means no net growth occurred over the course of the experiment. A value of -40 indicates 40% of cells at the beginning of the experiment died by the end of the experiment. A value of -100 means all cells are dead at the end of the experiment.\nNCI-60 Human Tumor Cell Lines Screen was performed using the standard one-dose NCI protocol, which is described in more detail at https://dtp.cancer.gov/discovery_development/nci-60/default.htm.\nCompounds with GIPRCNT values below 10 were considered active. Activity score was based on GIPRCNT using the following formula: […]\nScore is 0 for GIPRCNT values of 100 or above, 50 for GIPRCNT values of 0, and 100 for GIPRCNT values of -100."}
{"molecule": "O=C(Nc1nc2ccccc2s1)Nc1ccc([N+](=O)[O-])cc1Cl", "growth": "26.8%"}
{"molecule": "COc1ccc2c(c1)O/C(=C\\c1ccc([N+](=O)[O-])s1)C2=O", "growth": "24%"}
{"molecule": "CC1(C)N=C(N)N=C(N)N1c1ccc(CCc2ccccc2)c(Cl)c1", "growth": "87.9%"}
{"molecule": "CN(C)CCCn1c(=O)c2ccccc2c2cnc3[nH]ccc3c21", "growth": "0.877% (active)"}
{"molecule": "CCN(CC)CCCC(C)Nc1ccc2ccc(Cl)cc2n1", "note": "(stereo not given)", "growth": "85.8%"}
{"molecule": "CS(=O)(=O)Nc1cccc(-c2cc(-c3ccccc3Cl)c(C#N)c(N)n2)c1", "growth": "26%"}
{"molecule": "COc1cc(Nc2ccnc(NCCNc3ccnc4cc(Cl)ccc34)n2)cc(OC)c1", "growth": "37%"}
{"molecule": "CCC1(C(C)C)NC(=O)NC1=O", "note": "(stereo not given)", "growth": "82.1%"}
{"molecule": "COc1ccccc1/C=C/C(=O)c1ccccc1", "growth": "60.1%"}
{"molecule": "CCOC(=O)N1C/C(=C/c2ccc(F)cc2)C(=O)/C(=C/c2ccc(F)cc2)C1", "growth": "-55.6% (active)"}
{"molecule": "COc1ccccc1CNCCCN1C(=O)c2ccc3c4c(ccc(c24)C1=O)C(=O)N(CCCN)C3=O", "growth": "-20.8% (active)"}
{"molecule": "COc1ccc2c(c1)sc1nc(-c3ccccc3)c(-c3ccsc3)n12", "growth": "37.8%"}
{"molecule": "CCOC(=O)C(CSC(c1ccccc1)(c1ccccc1)c1ccccc1)NC(=O)C(CSC(c1ccccc1)(c1ccccc1)c1ccccc1)NC(c1ccccc1)(c1ccccc1)c1ccccc1", "note": "(stereo not given)", "growth": "94.8%"}
{"molecule": "COc1ccc(-c2nc3ncccn3c2-c2nnc(-c3ccsc3C)o2)cc1", "growth": "73.8%"}
{"molecule": "COc1ccc2c(c1OC)O/C(=C\\c1ncc([N+](=O)[O-])n1C)C2=O", "growth": "-42.8% (active)"}
{"molecule": "O=C1OCC2=C1C(c1cccc(Br)c1)c1cc3c(cc1N2CCO)CCC3", "note": "(stereo not given)", "growth": "33.9%"}
{"molecule": "O=C1C(=O)c2ccccc2C(O)=C1CCCc1ccc(C2CCCCCC2)cc1", "growth": "24.2%"}
{"molecule": "COc1ccc(S(=O)(=O)NCCCNc2nccc(-c3c(-c4ccc(F)cc4)nc4sccn34)n2)cc1", "growth": "22.1%"}
{"molecule": "CCN(CC)CCNC(=O)c1ccc(NC(C)=O)cc1", "growth": "98.3%"}
{"molecule": "CC(C)=CCc1ccc(O)c(=O)cc1C(C)C", "growth": "-10.4% (active)"}
{"molecule": "Cn1c([N+](=O)[O-])cnc1/C=C1\\Oc2ccc(Cl)cc2C1=O", "growth": "-31.9% (active)"}
{"molecule": "CC(=O)c1cc(Cl)ccc1O", "growth": "78.3%"}
{"molecule": "CCN(CC)CCOc1nc2ccccc2c2c1-c1ccc(OC)cc1C2=O", "growth": "-53.3% (active)"}
{"molecule": "Clc1ccc(Nc2ccnc(NCCNc3ccnc4cc(Cl)ccc34)n2)cc1", "growth": "-26.3% (active)"}
{"molecule": "COc1cc(-c2nn3c(/C=C4/C(=O)Nc5ccccc54)c(-c4ccc(C)cc4)nc3s2)cc(OC)c1OC", "growth": "73.1%"}
{"molecule": "Cc1cc(=O)[nH]c(N/N=C/c2ccccc2O)n1", "growth": "43.6%"}
{"molecule": "CCCC#CCN(CC)CC", "growth": "83.5%"}
{"molecule": "COc1ccc(-c2ccc(-c3ccc(C(=N)N)cn3)o2)cc1", "growth": "30.7%"}
{"molecule": "COc1ccc(-c2nc3ncccn3c2-c2nnc(-c3ccc(F)cc3)o2)cc1", "growth": "79.2%"}
{"molecule": "COc1ccc(-c2cc(-c3cccc(NS(C)(=O)=O)c3)nc(N)c2C#N)cc1", "growth": "31.9%"}
{"molecule": "COc1ccc(OC)c(/C=C/c2nc(SCc3ccccc3)n(-c3ccc(Cl)cc3)n2)c1", "growth": "-48.7% (active)"}
{"molecule": "O=C(Nc1ccc(Cl)cc1)N1NC(c2ccc(Cl)cc2)C=C1c1ccccc1", "note": "(stereo not given)", "growth": "85.8%"}
{"molecule": "Nc1nc(N)c(NC(=O)CNc2ccc(C(=O)O)cc2)c(N)n1", "growth": "94.1%"}
{"molecule": "COc1ccc(/C=C2/CN(C(=O)c3ccccc3F)C/C(=C\\c3ccc(OC)cc3)C2=O)cc1", "growth": "46.1%"}
{"molecule": "COc1cc(Cc2cc(-c3ccc(Cl)cc3)n[nH]c2=O)ccc1O", "growth": "83.9%"}
{"molecule": "CCCCOC(=O)Oc1ccc(C(=O)Oc2ccc(OCC)cc2)cc1", "growth": "85.6%"}
{"molecule": "COc1cc(-c2nc(Nc3nc4ccccc4s3)[nH]c(=O)c2C#N)cc(OC)c1O", "growth": "88.1%"}
{"molecule": "O=C(O)CCCCSc1ncnc2nc[nH]c12", "growth": "70%"}
{"molecule": "O=C(Nc1ccc(Cl)c([N+](=O)[O-])c1)Nc1nc2ccccc2s1", "growth": "83.8%"}
{"molecule": "Nc1ncn([C@@H]2O[C@H](CO)[C@@H](O)[C@H]2O)c(=O)n1", "growth": "15%"}
